FadD28 FP inh = M. tuberculosis FadD28 bisubstrate binding inhibition; FadD28 bisubstrate probe binding, fluorescence polarization; inhibition, % at 12.5 µM; 0.22% of 360,000 active; in the data active = inhibition above about 8.5%, passing the limit was not always enough; inconclusive = no clear call, values can overlap the other calls
PfHsp40 rescue = compounds rescuing yeast from Plasmodium falciparum HSP40 toxicity. S. cerevisiae expressing PfHsp40, growth rescue, ATP luminescence. growth rescue, % at 12.5 µM. 0.68% of 340,000 active. AID 504582; in the data active = growth rescue above about 28%, passing the limit was not always enough; inconclusive = no clear call, values can overlap the other calls;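 also: yeast W303a lacking pdr1 and pdr3 grown in galactose medium; growth measured after three days at 30 °C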
PrP 5UTR inh = inhibition of PrP 5' UTR reporter expression. inhibition, % (no concentration beside the values). AID 488862. 0.35% of 340,000 active. cell-based PrP 5' UTR mRNA reporter, plate reader; in the data active = inhibition above about 52%; also: 0 = median of the neutral control wells
BioA inh = blocks M. tuberculosis BioA enzyme activity | purified M. tuberculosis BioA enzyme, plate reader | inhibition, % at 9.99 µM | 0.096% of 360,000 active | AID 602481; in the data active = inhibition above about 40%; inconclusive = no clear call, values can overlap the other calls
TcdB inh = TcdB glycohydrolase inhibition | P18177 | TcdB glycohydrolase enzymatic assay, plate reader | inhibition, % at 9.99 µM | 0.24% of 350,000 active; in the data active = inhibition above about 10%
Target sequence (P18177 whole entry, looked up): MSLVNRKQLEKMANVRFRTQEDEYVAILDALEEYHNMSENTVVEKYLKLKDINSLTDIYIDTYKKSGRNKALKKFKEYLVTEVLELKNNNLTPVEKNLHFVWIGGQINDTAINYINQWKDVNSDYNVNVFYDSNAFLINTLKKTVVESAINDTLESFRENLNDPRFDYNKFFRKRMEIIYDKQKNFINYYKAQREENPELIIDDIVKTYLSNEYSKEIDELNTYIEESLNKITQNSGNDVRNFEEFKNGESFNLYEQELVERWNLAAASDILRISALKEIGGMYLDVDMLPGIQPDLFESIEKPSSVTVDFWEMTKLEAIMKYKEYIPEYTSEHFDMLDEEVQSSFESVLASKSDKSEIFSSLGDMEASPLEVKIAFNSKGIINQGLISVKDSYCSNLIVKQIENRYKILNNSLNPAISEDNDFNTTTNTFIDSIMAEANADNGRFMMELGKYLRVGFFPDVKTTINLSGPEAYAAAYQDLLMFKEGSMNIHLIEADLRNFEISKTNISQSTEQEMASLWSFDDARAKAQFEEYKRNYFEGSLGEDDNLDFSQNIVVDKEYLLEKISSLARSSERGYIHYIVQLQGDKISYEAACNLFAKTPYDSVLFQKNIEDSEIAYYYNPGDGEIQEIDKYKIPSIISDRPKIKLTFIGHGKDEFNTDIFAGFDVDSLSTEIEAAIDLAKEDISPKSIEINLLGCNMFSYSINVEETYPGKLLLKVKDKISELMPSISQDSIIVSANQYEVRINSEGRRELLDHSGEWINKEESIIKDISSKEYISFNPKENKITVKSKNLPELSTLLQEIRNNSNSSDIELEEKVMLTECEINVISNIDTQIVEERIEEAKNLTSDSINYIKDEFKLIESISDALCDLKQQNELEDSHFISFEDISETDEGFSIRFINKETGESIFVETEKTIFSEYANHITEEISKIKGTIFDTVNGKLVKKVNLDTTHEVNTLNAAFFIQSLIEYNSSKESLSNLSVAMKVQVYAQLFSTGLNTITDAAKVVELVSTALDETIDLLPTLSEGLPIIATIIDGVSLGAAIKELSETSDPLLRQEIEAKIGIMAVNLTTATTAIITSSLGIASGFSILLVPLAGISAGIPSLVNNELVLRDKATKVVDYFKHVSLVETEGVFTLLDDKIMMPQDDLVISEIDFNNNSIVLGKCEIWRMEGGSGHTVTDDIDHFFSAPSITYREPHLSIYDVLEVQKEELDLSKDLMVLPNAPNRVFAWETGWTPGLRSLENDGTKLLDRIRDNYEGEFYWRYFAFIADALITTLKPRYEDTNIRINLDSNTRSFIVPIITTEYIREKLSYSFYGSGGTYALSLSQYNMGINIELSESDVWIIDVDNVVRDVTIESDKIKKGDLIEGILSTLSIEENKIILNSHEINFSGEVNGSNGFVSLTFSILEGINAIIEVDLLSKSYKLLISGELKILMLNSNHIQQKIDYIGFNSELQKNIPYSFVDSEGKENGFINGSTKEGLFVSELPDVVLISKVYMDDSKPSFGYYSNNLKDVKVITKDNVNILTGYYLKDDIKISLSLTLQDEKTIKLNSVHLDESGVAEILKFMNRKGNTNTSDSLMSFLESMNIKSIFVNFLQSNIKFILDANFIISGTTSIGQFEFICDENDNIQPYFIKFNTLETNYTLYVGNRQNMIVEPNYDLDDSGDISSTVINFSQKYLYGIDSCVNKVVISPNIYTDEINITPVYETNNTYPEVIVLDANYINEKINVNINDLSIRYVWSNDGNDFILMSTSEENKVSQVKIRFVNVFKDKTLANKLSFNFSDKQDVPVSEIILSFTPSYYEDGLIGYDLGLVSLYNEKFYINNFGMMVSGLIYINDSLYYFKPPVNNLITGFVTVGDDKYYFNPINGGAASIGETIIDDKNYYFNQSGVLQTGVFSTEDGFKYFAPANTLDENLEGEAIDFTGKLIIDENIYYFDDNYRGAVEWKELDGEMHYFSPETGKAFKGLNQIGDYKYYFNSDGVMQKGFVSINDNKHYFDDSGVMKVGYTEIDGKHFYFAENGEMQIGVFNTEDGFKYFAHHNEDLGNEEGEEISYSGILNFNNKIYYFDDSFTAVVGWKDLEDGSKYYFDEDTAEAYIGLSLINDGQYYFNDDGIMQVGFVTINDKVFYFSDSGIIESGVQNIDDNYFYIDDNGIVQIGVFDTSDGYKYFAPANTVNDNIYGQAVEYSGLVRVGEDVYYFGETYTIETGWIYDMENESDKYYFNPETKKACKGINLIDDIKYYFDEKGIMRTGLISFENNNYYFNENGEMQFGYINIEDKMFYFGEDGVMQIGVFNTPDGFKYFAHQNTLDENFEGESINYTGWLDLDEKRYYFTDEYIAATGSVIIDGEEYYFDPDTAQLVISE
The depositor's hits bear a star; ? = inconclusive; nt = not tested or not shown. Compounds with a hit are over-represented: about 1.1% of the library has one in this group of screens.

SMILES	FadD28 FP inh	PfHsp40 rescue	PrP 5UTR inh	BioA inh	TcdB inh
S=C(NCc1ccccc1)NCc1cccc(Cl)c1	-2.7	1.3	-10.2	1.5	-6.1
Cc1ccc(-c2cc(-c3ccccc3[N+](=O)[O-])[nH]n2)c(O)c1	-0.9	-1.1	-40.0	-1.7	1.6
CC1=NN(c2nc(-c3ccccc3)cs2)C(=O)C1	16.3*	1.0	-3.4	-1.7	nt
CCCNC(=O)[C@H]1[C@H](CO)[C@H]2Cn3c(ccc(-c4ccccc4F)c3=O)[C@H]2N1CCC	nt	nt	nt	1.2	-0.1
O=C(O)c1ccc(N/N=C/c2c(F)cccc2Cl)cc1	1.1	106.1*	15.0	1.9	0.6
CN1C(=O)c2cc(NC(=O)c3cccc(F)c3)ccc2OC[C@@H]2O[C@@H](CC(=O)NCC3CCCCC3)CC[C@@H]21	nt	nt	nt	-1.3	10.2*
N#C/C(=N\Nc1ccc(S(=O)(=O)N2CCc3ccccc32)cc1)C(N)=S	45.7*	-0.8	-8.8	3.9	1.4
Cc1cc2c(C(C)C)c(O)c(O)c(C=O)c2c(O)c1-c1c(C)cc2c(C(C)C)c(O)c(O)c(C=O)c2c1O	51.0*	nt	nt	3.7	-0.7
Cc1oc2ccc(OCc3ccccc3F)cc2c1C(=O)O	-4.0	-0.6	-3.4	-1.1	nt
O=C1c2cccc(Cl)c2C(=O)c2c1cccc2N1CCCC1	0.2	380.5*	5.7	-1.3	nt
Cc1ccc(CNC(=O)C(Cc2ccccc2)NS(=O)(=O)c2cccs2)cc1 (centres undefined)	15.7*	0.7	-35.8	4.9	1.2
COc1ccc(S(=O)(=O)Nc2ccc3c(c2)C(=O)N([C@@H](C)CO)C[C@H](C)[C@@H](CN(C)C(=O)Nc2ccccc2)O3)cc1	nt	nt	nt	-2.8	0.2
COc1cc(OC)cc(C(=O)Nc2ccc(Cn3ccnc3)cc2)c1	-2.8	-1.0	-14.0	-0.9	0.1
CN(c1ccc(OCC(=O)Nc2cc(Cl)ccc2C(=O)O)cc1)S(=O)(=O)c1ccc(F)cc1	-17.5	26.5*	-36.9	3.5	-1.4
O=C(Nc1cccc(-c2nc3ccccc3s2)c1)c1cc(=O)c2ccccc2o1	-3.8	-1.4	-24.3	nt	0.0
Cc1ccc(S(=O)(=O)N(C)C[C@@H]2Oc3ccc(NC(=O)CCC(F)(F)F)cc3CC(=O)N([C@@H](C)CO)C[C@H]2C)cc1	nt	nt	nt	0.3	0.9
C=CC[C@@H](CC/C=C/C=C/CC/C=C\[C@@H]1CSC([C@@H]2C[C@@H]2C)=N1)OC	-2.8	2.5	55.9*	0.2	nt
CCOC(=O)c1c(-c2ccccc2)oc2ccc(O)cc12	-4.5	317.8*	-15.8	-0.2	1.9
CCCCn1c(SCC(=O)NCc2ccco2)nc2c1c(=O)n(C)c(=O)n2C	-1.9	44.5*	-19.5	-0.5	nt
CS(=O)(=O)Nc1ccc2c(c1)[C@@H]1C[C@H](CC(=O)NCC(F)(F)F)O[C@H](CO)[C@@H]1O2	nt	nt	nt	-0.7	0.5
CCCNC(=O)NC(=O)COC(=O)c1cccc(NS(=O)(=O)c2ccc(F)c(F)c2)c1	-1.6	0.6	-17.2	-1.4	3.8
C[C@H](O)[C@H]1CC[C@H]2[C@@H]3CCC4=CC(=O)CC[C@]4(C)[C@H]3CC[C@]12C	0.0	158.1*	7.0	0.6	0.9
CC1(C)CC(=O)C(C2C3=C(CC(C)(C)CC3=O)Oc3c(Br)cc(Br)cc32)=C(O)C1 (centres undefined)	-2.2	54.9*	-13.2	-0.5	-0.5
Cc1ccc2[nH]c(=O)c(CN(Cc3cccs3)Cc3nnnn3CC3CCCO3)cc2c1 (centres undefined)	-2.5	105.2*	-29.1	3.0	nt
CC(=O)NC1=NN(C(C)=O)C(c2cccs2)S1 (centres undefined)	0.5	39.9*	-6.9	-0.9	nt
O=S(=O)(c1cccc(-c2nnc(SCc3nc4ccccc4s3)o2)c1)N1CCOCC1	-3.7	46.1*	-61.6	-2.5	nt
COC(=O)C[C@H]1CC[C@@H]2[C@@H](COc3ccc(NC(=O)c4ccccc4F)cc3C(=O)N2C)O1	nt	nt	nt	-4.3	4.3
Cc1cc(Br)cc(/C=N/NC(=O)c2ccc3c(c2)OCO3)c1O	-4.4	-0.5	4.3	-0.5	0.4
COc1ccccc1N1CCN(Cc2ccc(C(=O)O)cc2)CC1	-1.0	-3.1	-19.7	-1.3	-0.2
O=C(Nc1ccc(Nc2ccccc2)cc1)C(Cl)Cl	-0.4	8.2	-21.2	nt	nt

Screening data (PubChem)
